Results from the supplement of paper PMC11732987, “Enantioselective OTUD7B fragment discovery through chemoproteomics screening and high-throughput optimisation” (Communications Chemistry, 2025).

Key:
Assay in all cases: log2 ratio of Biotin-Ahx-Ub-VS probe labelling (fragment/DMSO); higher = less target engagement (more negative = stronger competition), active = hit call of the paper (q ≤ 0.05, log2 ratio ≤ -1)
Details in all cases: compound concentration: 200 uM; treatment time: 3 h
[1] = target: T1, ALG13 (UniProt Q9NP73)
T1 sequence (whole entry): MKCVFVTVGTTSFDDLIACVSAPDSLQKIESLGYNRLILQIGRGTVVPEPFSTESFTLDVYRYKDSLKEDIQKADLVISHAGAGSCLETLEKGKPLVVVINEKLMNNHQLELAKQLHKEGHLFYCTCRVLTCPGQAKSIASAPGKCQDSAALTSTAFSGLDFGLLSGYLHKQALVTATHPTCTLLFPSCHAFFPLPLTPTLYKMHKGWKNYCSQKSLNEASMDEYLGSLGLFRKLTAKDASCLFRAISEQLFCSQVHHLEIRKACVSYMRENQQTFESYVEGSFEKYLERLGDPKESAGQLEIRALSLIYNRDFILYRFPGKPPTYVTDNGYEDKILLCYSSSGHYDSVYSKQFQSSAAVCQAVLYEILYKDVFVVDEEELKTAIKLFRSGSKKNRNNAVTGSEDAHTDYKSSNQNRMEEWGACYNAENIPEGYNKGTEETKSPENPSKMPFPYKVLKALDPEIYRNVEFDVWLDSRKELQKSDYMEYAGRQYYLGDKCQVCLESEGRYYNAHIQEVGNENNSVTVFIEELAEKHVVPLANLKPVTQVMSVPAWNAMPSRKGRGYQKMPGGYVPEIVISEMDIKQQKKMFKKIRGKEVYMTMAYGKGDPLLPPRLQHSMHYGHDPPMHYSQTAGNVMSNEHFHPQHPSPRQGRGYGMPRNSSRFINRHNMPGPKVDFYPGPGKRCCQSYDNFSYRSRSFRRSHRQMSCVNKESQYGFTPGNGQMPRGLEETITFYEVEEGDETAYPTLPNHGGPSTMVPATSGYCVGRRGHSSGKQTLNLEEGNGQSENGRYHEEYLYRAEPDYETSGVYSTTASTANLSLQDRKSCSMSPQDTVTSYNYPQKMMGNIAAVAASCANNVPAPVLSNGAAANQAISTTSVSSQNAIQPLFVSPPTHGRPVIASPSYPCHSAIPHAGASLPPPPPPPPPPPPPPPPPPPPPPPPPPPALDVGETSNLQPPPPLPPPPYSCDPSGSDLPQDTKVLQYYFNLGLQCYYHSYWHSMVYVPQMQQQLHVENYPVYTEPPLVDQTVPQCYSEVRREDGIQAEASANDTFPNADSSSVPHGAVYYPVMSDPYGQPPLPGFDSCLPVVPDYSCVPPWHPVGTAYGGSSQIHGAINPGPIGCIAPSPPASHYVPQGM
Method in brief: (§1)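 Triplicate samples of HEK293T lysate, 495 µg each, received fragment at 200 µM or vehicle for 3 h, followed by Biotin-Ahx-Ub-VS (0.5 µM final) for 1 h. After NeutrAvidin enrichment of labelled DUBs and LysC/trypsin digestion, peptides were run by diaPASEF LC-MS/MS. The values are average log2 fragment/vehicle ratios from global-median-normalised Spectronaut label-free quantities, tested by unpaired t-test on proteins having ≥2 unique peptides.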

[2] = target: ATXN3 (UniProt P54252)
Method in brief: as §1

[3] = target: T2, BAP1 (UniProt Q92560)
T2 sequence (whole entry): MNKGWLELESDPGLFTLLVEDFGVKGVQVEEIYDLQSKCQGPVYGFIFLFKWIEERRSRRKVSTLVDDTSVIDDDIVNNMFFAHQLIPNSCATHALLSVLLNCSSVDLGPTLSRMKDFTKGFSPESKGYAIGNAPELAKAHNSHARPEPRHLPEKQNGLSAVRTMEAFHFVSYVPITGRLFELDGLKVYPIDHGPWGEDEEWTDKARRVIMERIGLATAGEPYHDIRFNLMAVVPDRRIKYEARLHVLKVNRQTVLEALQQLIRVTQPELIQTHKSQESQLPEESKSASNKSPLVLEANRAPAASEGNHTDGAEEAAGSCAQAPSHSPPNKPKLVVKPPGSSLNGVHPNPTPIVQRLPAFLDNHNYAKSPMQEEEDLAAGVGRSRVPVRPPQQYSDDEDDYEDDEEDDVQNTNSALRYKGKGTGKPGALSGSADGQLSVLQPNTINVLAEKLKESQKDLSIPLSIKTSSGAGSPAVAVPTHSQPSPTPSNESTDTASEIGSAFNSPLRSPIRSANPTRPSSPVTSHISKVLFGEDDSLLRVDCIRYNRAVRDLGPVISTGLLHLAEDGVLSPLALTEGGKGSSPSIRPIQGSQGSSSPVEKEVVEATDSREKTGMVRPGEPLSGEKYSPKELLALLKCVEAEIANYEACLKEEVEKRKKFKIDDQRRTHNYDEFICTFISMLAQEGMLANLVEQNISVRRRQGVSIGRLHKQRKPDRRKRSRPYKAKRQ
Method in brief: as §1

[4] = target: EIF3F (UniProt O00303)
Method in brief: as §1

[5] = target: EIF3H (UniProt O15372)
Method in brief: as §1

[6] = target: T3, FAM105A (UniProt Q9NUU6)
T3 sequence (whole entry): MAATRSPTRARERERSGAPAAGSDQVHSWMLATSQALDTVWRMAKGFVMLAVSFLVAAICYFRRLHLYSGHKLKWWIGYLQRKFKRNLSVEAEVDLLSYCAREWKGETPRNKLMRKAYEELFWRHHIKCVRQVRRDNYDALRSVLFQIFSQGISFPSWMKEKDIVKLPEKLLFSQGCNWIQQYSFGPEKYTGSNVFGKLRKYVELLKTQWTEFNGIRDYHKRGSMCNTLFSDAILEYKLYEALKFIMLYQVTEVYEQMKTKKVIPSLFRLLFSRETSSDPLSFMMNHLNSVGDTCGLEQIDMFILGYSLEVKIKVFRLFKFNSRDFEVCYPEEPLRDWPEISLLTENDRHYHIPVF
Method in brief: as §1

[7] = target: OTUB1 (UniProt Q96FW1)
Method in brief: as §1

[8] = target: T4, OTUD4 (UniProt Q01804)
T4 sequence (whole entry): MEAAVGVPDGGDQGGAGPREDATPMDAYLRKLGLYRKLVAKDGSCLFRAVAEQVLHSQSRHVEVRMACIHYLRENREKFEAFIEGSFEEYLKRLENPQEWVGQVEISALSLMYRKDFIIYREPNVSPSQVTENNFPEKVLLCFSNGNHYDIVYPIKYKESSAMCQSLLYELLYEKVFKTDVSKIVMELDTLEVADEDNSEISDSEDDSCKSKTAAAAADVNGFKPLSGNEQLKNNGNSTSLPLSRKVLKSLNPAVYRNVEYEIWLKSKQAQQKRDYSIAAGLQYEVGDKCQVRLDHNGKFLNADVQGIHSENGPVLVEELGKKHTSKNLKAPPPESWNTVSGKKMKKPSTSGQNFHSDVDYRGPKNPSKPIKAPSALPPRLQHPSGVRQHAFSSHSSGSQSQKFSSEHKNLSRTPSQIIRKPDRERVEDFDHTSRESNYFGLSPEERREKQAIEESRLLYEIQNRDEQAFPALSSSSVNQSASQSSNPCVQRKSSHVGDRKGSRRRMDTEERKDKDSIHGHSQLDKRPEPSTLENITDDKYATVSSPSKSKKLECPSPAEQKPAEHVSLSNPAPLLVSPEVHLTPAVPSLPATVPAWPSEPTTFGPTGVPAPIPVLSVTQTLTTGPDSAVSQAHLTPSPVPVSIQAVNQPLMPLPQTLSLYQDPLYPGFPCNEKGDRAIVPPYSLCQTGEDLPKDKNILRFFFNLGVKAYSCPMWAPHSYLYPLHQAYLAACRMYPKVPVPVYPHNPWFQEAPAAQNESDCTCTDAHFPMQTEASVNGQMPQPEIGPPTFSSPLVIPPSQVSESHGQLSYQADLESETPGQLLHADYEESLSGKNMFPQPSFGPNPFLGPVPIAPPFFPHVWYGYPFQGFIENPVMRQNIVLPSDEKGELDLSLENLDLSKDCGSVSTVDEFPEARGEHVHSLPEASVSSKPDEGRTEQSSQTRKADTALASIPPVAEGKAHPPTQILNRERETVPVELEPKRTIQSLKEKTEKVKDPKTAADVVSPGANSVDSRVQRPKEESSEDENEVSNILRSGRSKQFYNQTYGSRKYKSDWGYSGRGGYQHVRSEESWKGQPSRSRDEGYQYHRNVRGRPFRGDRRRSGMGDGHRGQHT
Method in brief: as §1

[9] = target: T5, OTUD5 (UniProt Q96G74)
T5 sequence (whole entry): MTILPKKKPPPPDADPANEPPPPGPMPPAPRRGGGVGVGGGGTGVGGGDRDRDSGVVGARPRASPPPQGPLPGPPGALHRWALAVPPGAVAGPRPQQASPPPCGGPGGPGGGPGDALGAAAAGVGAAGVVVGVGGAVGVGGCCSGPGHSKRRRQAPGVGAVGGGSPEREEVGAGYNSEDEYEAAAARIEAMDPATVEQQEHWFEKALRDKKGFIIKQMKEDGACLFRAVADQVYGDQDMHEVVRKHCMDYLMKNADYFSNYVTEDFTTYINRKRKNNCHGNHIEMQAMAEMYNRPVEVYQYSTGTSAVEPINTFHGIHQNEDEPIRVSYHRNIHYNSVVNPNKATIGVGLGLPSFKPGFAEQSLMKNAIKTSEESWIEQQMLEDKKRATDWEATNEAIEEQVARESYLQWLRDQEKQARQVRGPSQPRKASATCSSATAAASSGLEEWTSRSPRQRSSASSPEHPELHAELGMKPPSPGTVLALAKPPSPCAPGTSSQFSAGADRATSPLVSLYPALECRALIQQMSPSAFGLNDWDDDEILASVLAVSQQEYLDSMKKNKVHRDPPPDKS
Method in brief: as §1

Measured: log2 ratio of Biotin-Ahx-Ub-VS probe labelling

Sequence of EIF3F (O00303 whole entry): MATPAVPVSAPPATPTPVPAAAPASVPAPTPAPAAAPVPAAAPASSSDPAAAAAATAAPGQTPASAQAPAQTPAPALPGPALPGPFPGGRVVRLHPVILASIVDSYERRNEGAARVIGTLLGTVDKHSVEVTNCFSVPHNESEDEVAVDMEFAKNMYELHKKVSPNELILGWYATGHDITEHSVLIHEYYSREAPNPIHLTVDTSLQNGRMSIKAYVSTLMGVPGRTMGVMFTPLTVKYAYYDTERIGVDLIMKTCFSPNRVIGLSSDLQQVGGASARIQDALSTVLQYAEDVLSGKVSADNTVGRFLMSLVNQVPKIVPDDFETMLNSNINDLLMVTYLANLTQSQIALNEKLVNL
Sequence of OTUB1 (Q96FW1 whole entry): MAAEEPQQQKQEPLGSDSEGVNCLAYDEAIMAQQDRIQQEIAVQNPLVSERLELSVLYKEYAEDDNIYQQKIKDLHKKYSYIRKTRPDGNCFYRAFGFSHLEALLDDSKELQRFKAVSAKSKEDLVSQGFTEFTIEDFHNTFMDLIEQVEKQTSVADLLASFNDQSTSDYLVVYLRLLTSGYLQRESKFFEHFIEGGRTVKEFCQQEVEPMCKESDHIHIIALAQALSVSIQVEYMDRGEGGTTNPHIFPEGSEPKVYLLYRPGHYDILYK
Sequence of ATXN3 (P54252 whole entry): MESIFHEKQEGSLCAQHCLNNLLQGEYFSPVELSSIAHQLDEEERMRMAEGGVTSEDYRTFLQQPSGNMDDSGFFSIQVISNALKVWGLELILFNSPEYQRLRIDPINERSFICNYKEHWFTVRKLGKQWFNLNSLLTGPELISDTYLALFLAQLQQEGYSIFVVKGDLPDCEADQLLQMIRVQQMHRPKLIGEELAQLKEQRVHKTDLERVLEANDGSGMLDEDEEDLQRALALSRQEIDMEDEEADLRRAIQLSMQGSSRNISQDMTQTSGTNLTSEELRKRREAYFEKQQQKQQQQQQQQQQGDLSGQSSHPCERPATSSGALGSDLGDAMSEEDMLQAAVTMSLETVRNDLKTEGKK
Sequence of EIF3H (O15372 whole entry): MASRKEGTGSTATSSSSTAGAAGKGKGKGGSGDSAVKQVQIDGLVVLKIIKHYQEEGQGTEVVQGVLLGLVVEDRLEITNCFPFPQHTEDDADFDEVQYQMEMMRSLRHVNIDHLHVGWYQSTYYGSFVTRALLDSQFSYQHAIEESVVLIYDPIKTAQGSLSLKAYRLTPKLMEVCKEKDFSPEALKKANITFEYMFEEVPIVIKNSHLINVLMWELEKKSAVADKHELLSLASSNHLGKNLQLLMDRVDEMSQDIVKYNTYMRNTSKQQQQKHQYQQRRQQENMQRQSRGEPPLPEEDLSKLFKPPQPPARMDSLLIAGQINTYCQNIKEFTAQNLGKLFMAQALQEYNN

O=C(CCl)N1CCOC2(CCC2)CC1
inactive: [1] -0.588 | [2] -0.29 | [3] -0.305 | [4] -0.12 | [5] 0.0846 | [6] -0.0165 | [7] -0.14 | [8] -0.374 | [9] -0.595
